# Source: PubChem BioAssay
# Compounds with a hit are over-represented: about 3.8% of the library has one in this group of screens.
# TGFb SMAD3 inh = blocks TGF-b signaling. HepG2 CAGA-GFP TGF-b/SMAD3 reporter, GFP fluorescence, 18 h; TGF-beta stimulated, 500 pg/mL final. Potency, µM (doses to about 46.1 µM), without a hit: at the highest dose activity, negative = inhibition, usual class: inhibitors. hit rate 1.2% among 410,000; note: % is set by controls: 0 for no effect and ±100 for the full control effect; nearly all actives have a fitted effect of over 65% in size
#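 Cell-based qHTS in HEPG2 carrying a CAGA-GFP Smad reporter; compounds added before 500 pg/mL final TGF-beta, 18 h incubation at 37 degrees C, GFP fluorescence quantified per cell by imaging cytometry.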
# HT1080 IDH1KD tx = HT-1080 IDH1 knockdown cell toxicity (counter line) | HT-1080 IDH1 knockdown viability, ATP luminescence, 48 h | Potency, µM (top dose mostly 46.1 µM), without a hit: at the top dose activity, negative = toxicity, hits mostly cytotoxic | hit rate 2% among 360,000 | AID 686971;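 note: 0% = DMSO wells and -100% = cell-free medium wells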
#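 Knockdown cells (IDH1KD HT-1080) received compounds 2 h after plating at 750 cells/well and were kept 48 h at 37 °C in 5% FBS RPMI. A CellTiter-Glo luminescence read gave % activity for curve fitting.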
# HT1080NT lethal = kills 2HG-producing HT-1080-NT fibrosarcoma cells; hit rate 1.6% among 360,000; Potency, µM (series often up to 46.1 µM), inactives show at the highest dose activity, negative = less viability, hits mostly cytotoxic; HT-1080-NT fibrosarcoma viability, CellTiter-Glo ATP luminescence, 48 h;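 note: NT is the 2HG producing partner of a matched IDH1 knockdown line; 0% = DMSO-treated cells and -100% = media-only wells without cells; nearly all actives have a fitted effect of over 55% in size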
#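 Fibrosarcoma NT cells, 750 per well in 5% FBS RPMI, were exposed to compound for 48 hours. Viability: CellTiter-Glo luminescence.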
# HepG2 viability = counter-screen for TGF-b inhibitors: cytotoxicity in HepG2 cells; hit rate 0.76% among 410,000; HepG2 CAGA-GFP viability, ATP luminescence, 18 h; AID 588856; Potency, µM (titrated, usually from 46.1 µM), for the others: top-dose activity change, negative = cytotoxicity, most hits filed as cytotoxic
#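 CellTiter-Glo luminescence gave cytotoxicity after 18 hours at 37 degrees C. The cells were HepG2 CAGA-GFP in 1% FBS DMEM, stimulated with 500 pg/mL TGF-beta after compound addition. %Activity was normalised to no-cell wells (complete cell-killing) and DMSO (no toxicity), and curves were fitted and classified.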
# ATXN2 expr inh = reduces ATXN2 reporter expression in HEK-293 cells | HEK-293 ATXN2-luciferase reporter, luminescence, 24 h | Potency, µM (doses to about 57 µM), for the others: at the highest dose activity change, negative = inhibition, most hits filed as inhibitors | hit rate 0.72% among 360,000 | AID 1745845; note: % is set by controls: 0 for no effect and ±100 for the full control effect; nearly all actives have a fitted effect of over 55% in size
#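 ATXN2-luciferase reporter cells (luciferase flanked by upstream and downstream ATXN2 gene portions) were treated 24 h at 37 °C with compounds at up to 57 uM. SteadyGlo luminescence gave expression; GF-AFC fluorescence gave viability.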
# S2 tox = reduces viability in counter-screen for ATXN expression inhibitors | S2 cells (HEK-293 line with an ATXN2-luciferase reporter) viability, CellTiter-Fluor protease fluorescence, 24 h | Potency, µM (highest dose often 56.7 µM), most hits filed as cytotoxic | hit rate 0.49% among 400,000; note: nearly all actives have a fitted effect of over 40% in size
# Numbers without * were called inactive; i = inactive; ? = inconclusive; . = no result given; [ ] = remark or other dose. Calls come from the whole dose curve; as a rule, active = well fitted curve in the direction sought with a large enough effect; inconclusive = small, poorly fitted or top-dose-only effect, or another doubt; inactive = no such curve, though single readings can be large; an effect the other way counts as inactive or inconclusive. Potency is the fitted concentration of half-maximal effect.
SMILES,TGFb SMAD3 inh,HT1080 IDH1KD tx,HT1080NT lethal,HepG2 viability,ATXN2 expr inh,S2 tox
C[C@@H]1CN(Cc2ccc3c(c2)CN(Cc2coc4ccccc4c2=O)CCO3)C[C@H](C)O1,.,.,.,.,.,i
CC1=C[C@@H]2[C@@H]([C@@H](O)C[C@@]3(C)[C@H]2C[C@@H](C)[C@]3(O)C(=O)CO)[C@@]2(C)Cc3cnn(-c4ccccc4)c3C=C12,.,.,.,.,-23%,.
CCC(C)c1ccc(C(C)NC(=S)NC2CCCCC2)cc1 (stereo not given),?,23µM*,?,-14%,?,i
Nc1nc(NCc2ccc(Cl)cc2)c2[nH]cnc2n1,6%,.,.,2%,.,.
O=c1[nH]cnc2n[nH]nc12,16%,.,.,21%,.,.
CCCOc1ccc(NC(=O)CC2C(=O)N(c3ccccc3)C(=O)N2Cc2ccc(F)cc2)cc1 (stereo not given),10µM*,.,.,-69%,.,.
O=C(C=CC=Cc1ccc2c(c1)OCO2)N1CCCCC1,.,.,.,.,46%,.
Cc1ccc(-n2[nH]c(C)c(N=Nc3cccc(-c4cccc(C(=O)O)c4)c3O)c2=O)cc1C,.,.,.,.,?,i
CS(=O)(=O)Nc1cccc(NC(=O)C2Cc3c(-c4ccco4)ccnc3O2)c1 (stereo not given),-6%,?,18µM*,-55%,-24%,i
CCc1nc2ccc(C(=O)Nc3cc(-c4ccccc4)ccc3OC)cn2c1N(CCN(C)C)CC1CC1,?,18µM*,?,-96%,?,28µM*
Cn1c(=S)c2[nH]c(SCC3CCCO3)nc2n(C)c1=O (stereo not given),?,-8%,0%,11µM*,-25%,i
Cc1ccccc1CNC(=O)C(=O)NCC(c1ccco1)S(=O)(=O)c1ccc(F)cc1 (stereo not given),0%,.,.,-18%,.,.
CCCCC[n+]1cccc2c3ccccc3ccc21,?,9.2µM*,?,-8%,?,i
Cc1cc(C)cc(-n2c(SCC(N)=O)nc3c(oc4ccccc43)c2=O)c1,-23%,.,.,-17%,-31%,.
CCCCCOC(=O)C1=C(C)Nc2nnnn2C1c1ccccc1Cl (stereo not given),?,21µM*,13µM*,-109%,-7%,i
Cc1cccnc1Nc1nc(-c2ccccn2)cs1,?,1µM*,1.3µM*,-10%,?,.
CCN(c1ccccc1)S(=O)(=O)c1ccc(Cl)c(NC(=O)CN2CCN(C)CC2)c1,-7%,7%,1%[9.24 µM],-26%,-8%,i
Cc1ccccc1-c1nc(-c2ccccn2)no1,0%,21µM*,23µM*,-79%,?,i
CC1(C)CC(=O)C2=C(C1)OC1=C(C(=O)CC(C)(C)C1)C2c1ccc(O)cc1O,7.1µM*,5µM*,5.6µM*,7.1µM*,-32%,?
CC1(C)CC(=O)c2cc(-c3nc(-c4ccc(Cl)cc4)cs3)c(=O)n(-c3cccc(F)c3)c2C1,-4%,.,.,-17%,-13%,i
COC(=O)Nc1ccc(S(=O)(=O)N2c3ccccc3CCC2C)cc1 (stereo not given),?,?,2.8µM*,-16%,?,i
N#CC1=C(N)N2C(=C(C#N)C1c1ccc(Br)cc1)Nc1ccccc12 (stereo not given),2.8µM*,?,?,-43%,?,.
CC(C)Oc1ccc(F)cc1-c1cc(C(=O)Nc2ccccc2)[nH]n1,3%,25%,5%,4%,19%,i
O=C(N/N=C/c1ccc(Cl)cc1)c1sccc1OCc1ccc(F)cc1,-19%,1.3µM*,2.6µM*,-18%,6%,i
Cc1cc(N/N=C/c2ccccc2O)c2ccccc2n1,?,-11%,0%,-39%,16µM*,?
SMILES,TGFb SMAD3 inh,HT1080 IDH1KD tx,HT1080NT lethal,HepG2 viability,ATXN2 expr inh,S2 tox
O=C1C2CC=CCC2C(=O)N1Cc1ccccc1 (stereo not given),1%,2%[9.24 µM],-4%,-18%,5%,i
COc1ccccc1N1CCN(Cc2cc(COC(C)C)c3cccnc3c2O)CC1,2.2µM*,.,.,2.8µM*,.,.
COc1cccc(NC(=O)Cn2c(=O)n(CC(=O)NCc3ccc(C)cc3)c(=O)c3sccc32)c1,-1%,.,.,-2%,.,.
Cc1cc(NC(c2nnc(-c3ccccc3)o2)c2ccccc2F)ccc1Br (stereo not given),?,.,.,-30%,11%,i
CCOC(=O)Cn1cc(/C=C/[N+](=O)[O-])c2ccccc21,16µM*,?,?,-72%,.,.
O=C(c1cn(-c2ccccc2)nc1-c1ccc(F)cc1)N1CCCCC1,0%,0%,-4%,0%,-11%,?
COc1ccc(CN2CCC(C(=O)Nc3ccc(Oc4ccccc4)nc3)CC2)cc1F,0%,-1%,0%,-26%,-13%,i
O=c1c2cc(NC(=S)NCCCN3CCC(Cc4ccccc4)CC3)ccc2nc2n1CCCCC2,?,16µM*,9.2µM*,16µM*,-12%[11.3 µM],i
O=C(CC1C(=O)N(c2ccc(Cl)cc2)C(=S)N1CCc1ccncc1)Nc1ccc(F)cc1 (stereo not given),?,?,?,11µM*,?,i
COc1ccc(-c2onc(C)c2-c2cscn2)c(O)c1,0%,5%,9%,-11%,-30%,i
CC1(C)c2ccccc2N2CC(=O)N[C@@]21/C=C/C=C/c1ccccc1,?,?,10µM*,21%,-35%,?
CCOc1ccccc1NC(=O)Cn1nnc(C(=O)NCc2ccco2)c1N,?,0.041µM*,?,-11%,-21%,i
Cc1c(Cl)cccc1NC(=O)CC(c1ccc(F)cc1)N1Cc2ccccc2C1=O (stereo not given),18µM*,.,.,-28%,.,.
CCCCN(CC)CCCNC(=O)C1CCN(c2ncnc3c2sc2cccc(F)c23)CC1,?,21µM*,21µM*,-37%,-7%,i
O=C(CCCN1C(=O)/C(=C/c2ccccc2Cl)SC1=S)Nc1cccnc1,-1%,0%,-2%,-1%,?,14µM*
CN=C1c2cc3cc(OC)ccc3n2CCN1Cc1ccccc1,?,23µM*,16µM*,-22%,?,i
Cc1ccc2nc(/C=C/c3ccc(N(C)C)cc3)ccc2c1,14%,.,.,-24%,.,.
Cc1cccc(Nc2nc(NCc3ccco3)c3ccccc3n2)c1,?,18µM*,?,10µM*,25µM*,.
NC(=O)C1CCN(c2nc(-c3cccc(Cl)c3)cs2)CC1,?,.,.,6.3µM*,4%,i
